One assay has as its target Albumin (Bos taurus) (UniProt P02769). The assay can be described thus: compounds binding labelled BSA control protein – biochemical, small-molecule microarray, Alexa647 label, 635/667 nm fluorescence, artefact control for SMM control protein annotation, profiling panel (AID 1118).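 Further: score merges 667 nm emission intensity and signal-to-noise per printed compound spot.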 To be noted: BSA-A647 binding, fluorescence 635 nm, higher = more signal.
The nature of assay [1]: probe aXIP binding to arrayed compounds – biochemical, NeuroSMM set, 635/667 nm fluorescence, primary screen (AID 1119).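 Further: probe is the protein aXip251-270 applied at 1 µg/mL to compound-printed slides; binding of probe to printed compounds measured as 667 nm fluorescence plus signal to noise.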 To be noted: small-molecule microarray, higher = more signal, called active from +8 up or from −8 down.
A short description of assay [2]: probe aNOTCH3 binding on compound microarray – biochemical, small-molecule microarray, 635/667 nm fluorescence, primary screen (AID 1120).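 Further: probe is a biotin-tagged antibody raised against NOTCH3 rather than NOTCH3 protein; score merges spot fluorescence near 667 nm with spot signal to noise.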 To be noted: higher = more signal.
Assay [3] in a line: probe aNOTCH2 binding on compound microarray – biochemical, small-molecule microarray, 635/667 nm fluorescence, primary screen (AID 1121).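 Further: score merges feature fluorescence read at 667 nm with its signal to noise.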 The conditions noted are these: higher = more signal.
Assay [4] concerns the target Carbonic anhydrase 2 (Homo sapiens) (UniProt P00918). Description: compounds binding carbonic anhydrase 2 – biochemical, small-molecule microarray, Alexa647-labelled CAII, profiling panel (AID 1122). To be noted: CAII-A647 binding fluorescence, higher = more signal.
Assay [5] is described as follows: COS7 lysate on small-molecule microarray, probe aHis, 635 nm (AID 1123).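 Further: z-score combines 667nm fluorescence intensity with signal-to-noise per printed compound spot.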 The conditions noted are these: COS7 cell lysate, fluorescence, higher = more signal.
The nature of assay [6]: probe aLAP1 signal on lysate-treated microarray – cell lysate, small-molecule microarray, COS7 lysate, primary screen (AID 1124).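 Further: lysate comes from COS7 cells expressing LAP1 and is applied at 0.3 µg/mL; score merges spot fluorescence near 667 nm with signal-to-noise over triplicate slides.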 The conditions noted are these: probe aLAP1, fluorescence, higher = more signal.
Another assay concerns Sam68 (KHDRBS1). The assay can be described thus: compounds binding KHDRBS1 protein – biochemical, small-molecule microarray, 635 nm fluorescence, primary screen (AID 1125).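 Further: score merges 667 nm channel intensity with signal to noise over triplicate slides.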 The conditions noted are these: higher = more signal.
In assay [7] the test system is Chordin-like protein 2 (CHRDL2). Description: compounds binding chordin-like 2 – biochemical, small-molecule microarray, 635 nm fluorescence, primary screen (AID 1126).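 Further: printed compound slides probed with Chrdl2 protein at 4 µg/mL for 1 h at 4 C; score merges 667 nm emission intensity with signal to noise over three replicate slides.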 The conditions noted are these: fluorescence 635 nm, higher = more signal.
Assay [8] concerns the target Concanavalin-A (Canavalia ensiformis) (UniProt P02866). The assay can be described thus: compounds binding concanavalin A lectin – biochemical, small-molecule microarray, Alexa647 label, 635 nm, artefact control for SMM control protein annotation, primary screen (AID 1127).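 Further: z combines 667 nm emission intensity with signal-to-noise across three replicate slides.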 To be noted: ConA-A647 binding fluorescence, higher = more signal.

The source made the active and inactive calls.

Chain of Concanavalin-A (Canavalia ensiformis) (P02866 whole entry, looked up): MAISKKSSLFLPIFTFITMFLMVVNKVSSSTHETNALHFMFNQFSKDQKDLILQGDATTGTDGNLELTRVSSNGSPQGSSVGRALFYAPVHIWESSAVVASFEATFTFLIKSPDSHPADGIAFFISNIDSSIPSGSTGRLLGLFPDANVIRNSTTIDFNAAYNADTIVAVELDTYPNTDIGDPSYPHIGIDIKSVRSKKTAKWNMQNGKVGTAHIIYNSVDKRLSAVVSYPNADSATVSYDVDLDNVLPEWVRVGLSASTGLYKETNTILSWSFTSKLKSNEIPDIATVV
Chain of Albumin (Bos taurus) (P02769 whole entry, looked up): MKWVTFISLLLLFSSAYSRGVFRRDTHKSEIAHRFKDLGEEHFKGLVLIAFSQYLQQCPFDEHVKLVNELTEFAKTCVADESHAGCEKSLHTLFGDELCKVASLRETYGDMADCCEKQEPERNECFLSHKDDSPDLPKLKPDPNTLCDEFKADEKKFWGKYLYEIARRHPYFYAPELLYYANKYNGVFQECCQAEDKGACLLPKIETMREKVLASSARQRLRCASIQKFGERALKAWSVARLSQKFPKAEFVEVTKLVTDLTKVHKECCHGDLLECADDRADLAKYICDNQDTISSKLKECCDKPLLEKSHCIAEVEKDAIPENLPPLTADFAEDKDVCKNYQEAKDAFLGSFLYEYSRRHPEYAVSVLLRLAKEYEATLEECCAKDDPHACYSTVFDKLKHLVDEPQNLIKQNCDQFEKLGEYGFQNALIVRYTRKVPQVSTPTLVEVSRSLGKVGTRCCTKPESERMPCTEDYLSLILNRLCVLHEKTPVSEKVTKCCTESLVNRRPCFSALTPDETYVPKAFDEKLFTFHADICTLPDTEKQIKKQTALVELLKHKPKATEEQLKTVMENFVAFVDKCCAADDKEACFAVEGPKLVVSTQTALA

For `O=C(NCc1ccc(F)cc1)[C@H]1C[C@H]2C(=O)NCC(=O)N2[C@H]1c1ccc(O)cc1`, the composite z-score in the assay with Albumin (Bos taurus) was -0.447; in assay [2], 0.0066; in assay [3], -0.084; in [4], 0.694; in [5], 1.43; in [6] it was 0.112. Also, the composite z-score was 1.07 with Sam68 (KHDRBS1), 0.491 in assay [7] and 0.8 in assay [8]. Also, the composite Z-score in [1] was 0.534 (inactive).

On to `C=CCOC(=O)[C@@]1(Cc2ccccc2)C[C@H]2CO[C@H](c3ccc(OC)cc3)N2C1=O`, for which the composite z-score is 0.484 with Albumin (Bos taurus); -0.0615 in [2]; -0.107 in assay [3]; -0.0067 in assay [4]; 0.146 in assay [5]; 0.0469 in assay [6]. For the same molecule, the composite z-score in the assay with Sam68 (KHDRBS1) was 0.168; in assay [7] it was 0.194; in [8], 0.192. For the same molecule, in assay [1], the composite Z-score is -0.415 (inactive).

As for `COc1ccc(C#Cc2ccc3c(c2)[C@]2(C(=O)N3)[C@H](C(=O)O)[C@H]3C(=O)O[C@H](c4ccccc4)[C@H](c4ccccc4)N3[C@@H]2c2ccc(O)cc2)cc1`, the composite z-score with Albumin (Bos taurus) was 0.314; in assay [2], -0.243; in assay [3] it was -0.0664; in [4], 0.659; in assay [5], 1.15; in assay [6], 0.577. Further, the composite z-score in the assay with Sam68 (KHDRBS1) is 0.285; in assay [7] it was -0.844; in [8] it was -0.425. Also, the composite Z-score in [1] was -0.118 (inactive).

Regarding `[N-]=[N+]=Nc1ccccc1C[C@@]1(C(=O)NCCN2CCOCC2)N=C(c2ccc(OCCCO)cc2)O[C@@H]1c1ccccc1N=[N+]=[N-]`, the composite z-score is 0.832 with Albumin (Bos taurus); 0.351 in assay [2]; -0.0211 in assay [3]; 0.556 in [4]; 2.51 in assay [5]; 0.865 in [6]. Also, the composite z-score in the assay with Sam68 (KHDRBS1) was 1.3; in assay [7], -0.198; in assay [8], 1.04. Besides, the composite Z-score in [1] was -0.0662 (inactive).

For the molecule `CCCCC=C[C@@H](NC(=O)OCc1ccccc1Cl)c1ccccc1`, the composite z-score is 0.997 in the assay with Albumin (Bos taurus); 1.74 in assay [2]; 0.825 in [3]; 0.526 in assay [4]; 2.65 in assay [5]; 0.0357 in assay [6]. For the same molecule, the composite z-score in the assay with Sam68 (KHDRBS1) is 1.3; in [7], -0.747; in assay [8], 1.13. In assay [1], the composite Z-score was -0.418 (inactive).

As to `COCC(=C=CC[C@H](O)c1ccccc1OCCO)C[C@H](O)c1ccccn1`, the composite z-score with Albumin (Bos taurus) was 0.519; in assay [2], -0.116; in assay [3], -0.0984; in assay [4] it was 0.426; in assay [5] it was -0.0733; in assay [6], -0.144. Besides, the composite z-score in the assay on Sam68 (KHDRBS1) was 0.544; in [7], -0.123; in [8] it was 0.215. Besides, in [1], the composite Z-score was 0.2 (inactive).

In the case of `CCCC[C@@H](O)C1=C(COC)C[C@H]2C(=O)N(Cc3ccccc3)C(=O)[C@H]2[C@H]1CO`, the composite z-score with Albumin (Bos taurus) was 0.232; in [2], -0.214; in assay [3], -0.0668; in assay [4], 0.0793; in assay [5] it was 0.368; in [6], 0.263. The composite z-score was found to be 0.651 in the assay on Sam68 (KHDRBS1), 0.293 in assay [7] and 0.455 in assay [8]. The composite Z-score in [1] is -0.306 (inactive).

For `C=CCC(OC(C)=O)[C@@H]1[C@@H](N(Cc2cccc3ccccc23)C(=O)Cc2ccc(F)cc2)c2cc(OCCCO)ccc2N1C(=O)c1ccc2ccccc2c1` (stereo not given in full), the composite z-score in the assay with Albumin (Bos taurus) was -0.0241; in assay [2] it was -0.0111; in [3], -0.104; in assay [4], -0.0968; in assay [5], 0.0036; in [6], -0.353. For the same molecule, the composite z-score in the assay with Sam68 (KHDRBS1) was -0.0562; in assay [7], 0.235; in assay [8] it was -0.15. Also, in assay [1], the composite Z-score is -0.748 (inactive).

`CCCN1C(=O)[C@]2(Cc3ccccc31)N=C(c1ccc(OCCCO)cc1)O[C@@H]2c1ccccc1`: the composite z-score with Albumin (Bos taurus) is -0.0671; in assay [2] it was 0.247; in assay [3], -0.125; in [4] it was 0.625; in assay [5], 2.19; in assay [6], 0.402. For the same molecule, the composite z-score was 1.24 with Sam68 (KHDRBS1), -0.184 in [7] and 0.884 in [8]. In assay [1], the composite Z-score was 0.0068 (inactive).

For `O=C1C[C@]2(c3ccc([N+](=O)[O-])cc3)C(=O)N(C3CC3)c3cc(CO)ccc3[C@H]2N1CC12CC3CC(CC(C3)C1)C2`, the composite z-score is 0.393 with Albumin (Bos taurus); -0.213 in assay [2]; -0.0357 in assay [3]; 0.76 in assay [4]; 0.422 in assay [5]; 0.401 in assay [6]. Moreover, the composite z-score was -0.183 with Sam68 (KHDRBS1), -0.201 in assay [7] and 0.176 in assay [8]. Further, the composite Z-score in assay [1] was -0.571 (inactive).

Regarding `CC#CCO[Si](C#Cc1ccccc1)(C(C)C)C(C)C`, the composite z-score is -1.33 with Albumin (Bos taurus); -0.365 in assay [2]; -0.156 in [3]; -0.624 in assay [4]; -0.445 in assay [5]; -0.353 in assay [6]. Besides, the composite z-score in the assay with Sam68 (KHDRBS1) is -1.18; in assay [7], -0.913; in assay [8], -1.46. Also, in [1], the composite Z-score is -0.197 (inactive).

For the molecule `NCCCCCCNC(=O)[C@@H]1C[C@@H]2C(=O)N[C@@H](CCCCN)C(=O)N2[C@@H]1c1ccc(O)cc1`, the composite z-score was -1.58 in the assay with Albumin (Bos taurus); -0.0431 in assay [2]; -0.0386 in assay [3]; 0.782 in [4]; 1.68 in assay [5]; 1.18 in assay [6]. For the same molecule, the composite z-score with Sam68 (KHDRBS1) is 0.762; in assay [7], 0.667; in assay [8] it was 0.0619. In addition, the composite Z-score in assay [1] is 1.7 (inactive).

Take `CN1C2C=C(CCCO)C(C3C(=O)N(C(N)=O)C(=O)C32)C1C1CC1` (stereo not given): the composite z-score is -0.0873 in the assay with Albumin (Bos taurus); -0.272 in [2]; -0.14 in [3]; 0.234 in assay [4]; 0.043 in [5]; -0.182 in [6]. Further, the composite z-score in the assay with Sam68 (KHDRBS1) was 0.0346; in assay [7], -0.0334; in assay [8], 0.31. For the same molecule, the composite Z-score in assay [1] was -1.14 (inactive).

Regarding `Cn1cccc1C(O)C1C=CC2C(=O)N(c3ccccc3)C(=O)C2N1Nc1ccccc1` (stereo not given), the composite z-score in the assay with Albumin (Bos taurus) turned out to be 0.857; in assay [2] it was 0.346; in assay [3], 0.2; in [4], 0.805; in [5] it was 2.37; in assay [6], 0.461. The composite z-score in the assay with Sam68 (KHDRBS1) was 1.3; in assay [7], 0.352; in assay [8], 1.19. Further, in assay [1], the composite Z-score was 0.581 (inactive).

For `CS(=O)(=O)CCOC(=O)C1=CC(c2ccc(CO)cc2)=CC(C2CC2)N(Cc2sc3ccccc3c2Cl)C=C1C(=O)OCCS(C)(=O)=O` (stereo not given), the composite z-score in the assay with Albumin (Bos taurus) is 0.52; in assay [2], 0.029; in assay [3], -0.0839; in [4] it was 0.815; in assay [5], 0.737; in assay [6], 0.55. In addition, the composite z-score in the assay with Sam68 (KHDRBS1) was 1.03; in [7] it was 0.802; in assay [8], 1.11. Besides, the composite Z-score in assay [1] was 0.42 (inactive).

For `COc1ccc([Si](C)(C)[C@@H]2[C@@H](CCO)O[C@]3(C(=O)N(Cc4ccccc4)c4ccc(NC(=O)[C@H](C)O)cc43)[C@H]2C)cc1`, the composite z-score was 0.0962 with Albumin (Bos taurus); 0.147 in assay [2]; -0.106 in assay [3]; 0.377 in [4]; 1.2 in assay [5]; 0.515 in assay [6]. For the same molecule, the composite z-score came out at 1.29 in the assay with Sam68 (KHDRBS1), 0.448 in assay [7] and 1.14 in assay [8]. Further, the composite Z-score in assay [1] was -0.0289 (inactive).

The record behind these values is PubChem BioAssay.
